Several values for one entry are separate records, joined by “and”; a condition that tells them apart may be missing. Equal values may be shown once. Results filed as inconclusive are left out. Activity calls are given as the source filed them. Unless noted, calls come from the whole dose curve; as a rule, active = well fitted curve in either direction with a large enough effect (not every such curve was filed as active); inconclusive = small, poorly fitted or top-dose-only effect, or another doubt; inactive = flat fitted curve, though single readings scatter.
Experiments:
[1] = Primary qHTS for inhibitors of nuclear receptor binding SET domain protein 2 (NSD2) in an isogenic RCH-ACV NSD2 p.E1099K mutant (9B) (AID 1645876; active = well fitted curve in the direction sought with a large enough effect; an effect the other way counts as inactive or inconclusive; note: nearly all actives have a fitted effect of over 70% in size; note: potency is the fitted concentration of half-maximal effect)
[2] = target: Glutathione peroxidase 1 (Homo sapiens) (UniProt P07203); test: Primary qHTS Assay for Inhibitors of Recombinant Selenoprotein Glutathione Peroxidase 1 (GPX1) (AID 1845191; active = well fitted curve in the direction sought with a large enough effect; an effect the other way counts as inactive or inconclusive; note: nearly all actives have a fitted effect of over 65% in size)
Sequence of Glutathione peroxidase 1 (Homo sapiens) (P07203 whole entry, looked up): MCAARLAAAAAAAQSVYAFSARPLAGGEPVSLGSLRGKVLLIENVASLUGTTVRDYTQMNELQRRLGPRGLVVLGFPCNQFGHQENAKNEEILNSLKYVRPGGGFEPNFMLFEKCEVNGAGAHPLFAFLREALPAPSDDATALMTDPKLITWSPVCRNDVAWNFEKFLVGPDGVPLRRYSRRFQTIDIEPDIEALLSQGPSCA
How it was run: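 NADPH consumption tracked by fluorescence at 340/450 nm between t=0 and t=15 min, room temperature. Final mix: 10 nM GPX1, 100 nM glutathione reductase, 1 mM GSH, 0.5 mM NADPH, 0.5 mM cumene hydroperoxide, 0.01% BSA; 30 min compound–enzyme preincubation.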

[3] = target: Phospholipid hydroperoxide glutathione peroxidase GPX4 (Homo sapiens) (UniProt P36969); test: Primary qHTS Assay for Inhibitors of Recombinant Selenoprotein Glutathione Peroxidase 4 (GPX4) (AID 1845192; active = well fitted curve in the direction sought with a large enough effect; an effect the other way counts as inactive or inconclusive; note: nearly all actives have a fitted effect of over 65% in size); settings: outcome: dose series up to 50 µM unless noted
Sequence of Phospholipid hydroperoxide glutathione peroxidase GPX4 (Homo sapiens) (P36969 whole entry, looked up): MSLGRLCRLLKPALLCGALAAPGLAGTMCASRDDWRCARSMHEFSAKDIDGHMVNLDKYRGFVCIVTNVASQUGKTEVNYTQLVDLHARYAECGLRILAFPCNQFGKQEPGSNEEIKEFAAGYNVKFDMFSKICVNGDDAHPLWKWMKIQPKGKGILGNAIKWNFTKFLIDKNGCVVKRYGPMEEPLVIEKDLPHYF
How it was run: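 NADPH consumption followed by fluorescence at 340/450 nm, t=0 and after 15 min at room temperature. Reaction started with cumene hydroperoxide (0.5 mM final) after 30 min compound–GPX4 preincubation; final 200 nM GPX4, 100 nM GR, 1 mM GSH, 0.5 mM NADPH.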

[4] = qHTS drug screen for cell cycle checkpoint inhibitors in PARPi-resistant BRCA-mutant ovarian cancer cell lines. (AID 1963452; calls by dose curve; note: potency is the fitted concentration of half-maximal effect); settings: PEO1/OlaR viability, CellTiter-Glo luminescence, 96 h; for Z-AUC: stronger effect = lower value
How it was run: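 PEO1, PEO4 and PEO1/OlaR ovarian cancer cells, 600 per well, exposed 96 h at 37C to a dilution series. Viability read by CellTiter-Glo luminescence, normalized to DMSO and empty wells; activity summarized as Z-AUC.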

[5] = Primary qHTS for inhibitors of nuclear receptor binding SET domain protein 2 (NSD2) in an RCH-ACV wild type WT cells (2C) (AID 1645877; active = well fitted curve in the direction sought with a large enough effect; an effect the other way counts as inactive or inconclusive; note: potency is the fitted concentration of half-maximal effect; nearly all actives have a fitted effect of over 70% in size)
[6] = AP1 Signaling Pathway (AID 357); settings: ME-180 AP-1-bla reporter, EGF-induced, beta-lactamase ratio, 5 h;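 note: ME-180 reporter cells stimulated with EGF at its EC50 level; % is set by controls: 0 for no effect and ±100 for the full control effect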
How it was run: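 Read-out was the 460nm/530nm emission ratio (excitation 405nm) after CCF4 loading for 2.5 hours at room temperature. Cells carried an AP-1-driven beta-lactamase reporter, were stimulated with EC50 EGF plus compound for 5 hours, and AC50 values came from titrations.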

[7] = NFAT Signaling Pathway (AID 444); settings: Jurkat NFAT-bla M1, carbachol, beta-lactamase ratio, 5 h;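 note: carbachol stimulus at about its EC50 of 1 µM final; % is set by controls: 0 for no effect and ±100 for the full control effect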
How it was run: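 Read-out: CCF4 FRET ratio (460 nm/530 nm) after 1 h RT dye loading, used for %activity and AC50 from titration series. Cells: Jurkat NFAT-β-lactamase/M1 line, treated with compound plus 1 uM carbachol for 5 h, 37 °C.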

[8] = Stat Signaling Pathway (AID 446); settings: ME-180 (cervical carcinoma) SIE beta-lactamase reporter, IL-6 stimulated, 5 h;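 note: ME-180 cervical cancer cells given 40 pM IL-6 alongside compound; SIE-controlled beta-lactamase reporter measured as 460/530 nm FRET emission ratio; % is set by controls: 0 for no effect and ±100 for the full control effect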
How it was run: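 Emission at 460 and 530 nm (excitation 405 nm) reports SIE-controlled beta-lactamase in ME-180 cells. Cells received compound with 40 pM IL-6 for 5 hrs at 37 C; data scaled between 300 pM IL-6 and 125 nM JAK-inhibitor controls.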

[9] = target: Mitogen-activated protein kinase 10 (Mus musculus) (UniProt Q61831); test: JNK3 AlphaScreen Assay (AID 530);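 note: kinase came from lysate of stimulated human HepG2 cells; signal reports phosphorylation of biotinylated GST-cJun 1-79 at Ser73 with 10 µM ATP; % is set by controls: 0 for no effect and ±100 for the full control effect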
How it was run: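 Kinase buffer: 20 mM Tris-HCl pH 7.6, 10 mM MgCl2, 1 mM DTT, 0.1 mM Na3VO4, 0.01% Tween-20; ATP 10 uM. Substrate biotin-GST-cJun(1-79), enzyme from activated HepG2 lysates. Detection by Ser73 phospho-antibody AlphaScreen.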

[10] = target: 3',5'-cyclic-AMP phosphodiesterase 4B (Homo sapiens) (UniProt Q07343); test: qHTS Assay for Inhibitors of PDE-IV (AID 607; active = well fitted activation curve with a large enough effect in the main read-out, with a control signal flat, not every such curve was filed as active; note: % of control where 0% means no effect)
Sequence of 3',5'-cyclic-AMP phosphodiesterase 4B (Homo sapiens) (Q07343 whole entry, looked up): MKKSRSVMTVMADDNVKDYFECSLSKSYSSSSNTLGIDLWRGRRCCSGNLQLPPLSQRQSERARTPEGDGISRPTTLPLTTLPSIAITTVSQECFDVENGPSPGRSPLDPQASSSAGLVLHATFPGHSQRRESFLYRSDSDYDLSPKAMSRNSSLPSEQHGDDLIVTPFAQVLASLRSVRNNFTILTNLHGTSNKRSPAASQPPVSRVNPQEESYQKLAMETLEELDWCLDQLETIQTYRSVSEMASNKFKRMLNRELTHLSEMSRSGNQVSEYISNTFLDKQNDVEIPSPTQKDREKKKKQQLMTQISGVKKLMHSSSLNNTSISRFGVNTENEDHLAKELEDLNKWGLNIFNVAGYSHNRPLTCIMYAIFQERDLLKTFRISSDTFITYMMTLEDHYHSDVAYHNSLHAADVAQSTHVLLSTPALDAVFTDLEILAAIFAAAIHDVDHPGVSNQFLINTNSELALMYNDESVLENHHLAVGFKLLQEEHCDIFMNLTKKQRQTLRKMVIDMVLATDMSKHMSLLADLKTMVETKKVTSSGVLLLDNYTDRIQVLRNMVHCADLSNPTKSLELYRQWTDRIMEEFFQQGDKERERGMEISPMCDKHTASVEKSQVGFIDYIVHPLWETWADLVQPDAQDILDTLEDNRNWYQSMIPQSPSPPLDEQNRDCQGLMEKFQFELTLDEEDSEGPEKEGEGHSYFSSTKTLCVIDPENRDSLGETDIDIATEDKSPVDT
How it was run: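 The readout is membrane depolarisation from a cAMP-sensing CNG channel, detected with a potential dye at ex 535/em 590. Cells were HEK293-derived (endogenous PDE-IV) at 1000 cells/well, titrated up to 22.9 uM final.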

[11] = qHTS Assay for Lipid Storage Modulators (AID 1519; calls by dose curve); settings: Drosophila S3 cells, BODIPY lipid droplet/cell ratio, laser cytometry, cells loaded with oleic acid
How it was run: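 Cells seeded at 5,000 per well were treated with compounds over a concentration series and loaded with oleic acid (400 uM, as added). Lipid droplet fluorescence (488 nm excitation, 500-530 nm channel) was read by laser-scanning cytometry and normalized to 20 uM Triacsin C.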

[12] = measured here: PEO1 parental Z-AUC

## CCn1c(=O)c2c(nc(/C=C/c3ccc(OC)c(OC)c3)n2C)n(CC)c1=O
[1]
  Potency: inactive
[2]
  Potency: inactive
[3]
  Potency: inactive
[4]
  Z-AUC: 0.577 (inactive)
[4]; [12]
  Z-AUC: 0.401
[4]; measured here: PEO4 Z-AUC
  Z-AUC: 0.882

## CN(C(=O)CNC(=O)/C=C/c1cccc(Cl)c1)C1CCS(=O)(=O)CC1
[2]
  Potency: inactive
[3]
  Potency: inactive
[4]
  Z-AUC: -0.555 (inactive)
[4]; [12]
  Z-AUC: -0.958
[4]; measured here: PEO4 Z-AUC
  Z-AUC: -0.957

## CCNCCS(=O)(=O)NC[C@@]1(c2ccccc2)SC(NC(=O)C(C)(C)C)=NN1C(=O)C(C)(C)C
[1]
  Potency: 9.3 nM (active)
[5]
  Potency: 7.4 nM (active)
[2]
  Potency: inactive
[3]
  Potency: inactive
[4]
  Potency: 8.7 nM (active)
[4]; [12]
  Z-AUC: -2.33
[4]; measured here: PEO4 Z-AUC
  Z-AUC: -2.54

## CCCNC[C@H](O)COc1ccccc1C(=O)CCc1ccccc1
[6]; at 17.2 µM (top of the series)
  activity change, negative = inhibition: 6.84% (inactive)
[6]; at 38 µM (top of the series)
  activity change, negative = inhibition: 18.1% (inactive) and 7.01% (inactive)
[7]; at 17.2 µM (top of the series)
  activity change, negative = inhibition: 3.46% (inactive)
[7]; at 38 µM (top of the series)
  activity change, negative = inhibition: 1.4% (inactive) and 9.3% (inactive)
[8]; at 17.2 µM (top of the series)
  activity, negative = inhibition: -4.64% (inactive)
[8]; at 38 µM (top of the series)
  activity, negative = inhibition: -19.1% (inactive) and -13.3% (inactive)
[9]
  outcome: inactive
[10]
  Potency: inactive
[11]; at 25.7 µM (top of the series)
  activity change, negative = inhibition: -1.16% (inactive)
[11]; at 57.5 µM (top of the series)
  activity change, negative = inhibition: -2.08% (inactive)
[11]; measured here: cell count channel max response
  max response: -11.4% and -51.8%
[11]; measured here: lipid channel max response
  max response: -13.7% and -51.9%

Reference: PubChem BioAssay (NCATS)
